Records with an inconclusive call do not appear. A number with no mark means an inactive call. Activity calls are given as the source filed them. Calls follow the shape of the dose curve; as a rule, active = well fitted inhibition curve with a large enough effect; inconclusive = small, poorly fitted or top-dose-only effect; inactive = no such curve, though single readings can be large or run the other way.
The molecules below were run against Luciferin 4-monooxygenase (Photinus pyralis) (UniProt P08659) (assay: FLuc inhibitory activity for the follow-up compounds in a biochemical assay with Km concentrations of substrate). Details: purified FLuc, Km substrates, luminescence; series mostly up to 57.5 µM; activity change, negative = inhibition: at the top concentration.
Source text: NCGC Assay Overview: Firefly (Photinus pyralis) luciferase is one of the most commonly used transcriptional reporters. It is considered one of the more dynamically responsive reporters - that is, responsive to changes in reporter transcription - as it requires no post-translational modifications and is enzymatically active directly after protein synthesis (Wood, 1998). With no endogenous expression in mammalian cells and without the requirement of external excitation, it offers very little background signal, thus generally providing excellent signal to background for most assays. Previous profiling work to determine the prevalence of compounds that affect FLuc enzymatic activity (PubChem AID 411) identified that ~3% of the MLSMR library (then at ~72K) inhibited FLuc. […] Of the compounds identified in this profile that inhibited FLuc, 151 compounds were selected for further analysis, in an effort to better understand their mode of inhibiting FLuc. The assay described here confirms the FLuc inhibitory activity of the 151 compounds.
NCGC Assay Protocol Summary: Reagents: 50mM Tris acetate, pH 7.5; 10mM Mg acetate; 10uM D-luciferin (Sigma #L9504); 10uM ATP; 0.01% Tween-20; 0.05% BSA; 10nM P. pyralis luciferase (Sigma #L9506) Control compounds used were two known firefly luciferase inhibitors (3-(5-(3-chlorophenyl)-1,2,4-oxadiazol-3-yl)benzoic acid and 5-(2-fluorophenyl)-3-phenyl-1,2,4-oxadiazole), and DMSO. Three microliters containing firefly luciferase substrates in buffer (final concentrations: 50mM Tris acetate, pH 7.5, 10mM Mg acetate, 0.01% Tween-20, 0.05% BSA, 10uM D-luciferin, and 10uM ATP) are dispensed into each well of a Greiner white, solid-bottom 1536-well format plate using a flying reagent dispenser (FRD). These assay plates were then treated with 23nL of compound or DMSO using a Kalypsys pin tool, which allows for delivery of a 12-point intraplate titration of each compound to the assay plate (quantitative HTS), with a final compound concentrations ranging from approximately ~60uM to 0.3nM. One microliter of firefly luciferase in 500mM Tris-acetate buffer was then delivered by FRD to each well for a final enzyme concentration of 10nM. Luciferase activity was then measured using a ViewLux CCD imager (PerkinElmer), with an average exposure time of 2-30 seconds (2X binning, medium/high gain).

Sequence of Luciferin 4-monooxygenase (Photinus pyralis) (P08659 whole entry, looked up): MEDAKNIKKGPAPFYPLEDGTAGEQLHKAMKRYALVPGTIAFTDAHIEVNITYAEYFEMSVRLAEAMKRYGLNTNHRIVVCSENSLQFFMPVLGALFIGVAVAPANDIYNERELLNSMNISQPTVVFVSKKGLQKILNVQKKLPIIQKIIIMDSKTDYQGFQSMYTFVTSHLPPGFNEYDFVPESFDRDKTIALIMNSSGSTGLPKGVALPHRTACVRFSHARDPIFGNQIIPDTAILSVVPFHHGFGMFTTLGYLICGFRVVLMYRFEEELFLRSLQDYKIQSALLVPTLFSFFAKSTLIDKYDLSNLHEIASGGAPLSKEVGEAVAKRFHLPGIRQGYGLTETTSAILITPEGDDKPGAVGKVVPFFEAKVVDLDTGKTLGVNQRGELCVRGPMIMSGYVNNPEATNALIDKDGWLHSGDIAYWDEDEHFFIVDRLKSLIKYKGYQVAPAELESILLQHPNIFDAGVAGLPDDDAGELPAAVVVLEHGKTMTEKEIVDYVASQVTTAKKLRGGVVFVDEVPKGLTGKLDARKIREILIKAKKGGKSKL

Row | Structure (SMILES) | Potency | activity change, negative = inhibition [%]
1 | O=C(O)c1ccc(NC(=O)c2ccccc2NC(=O)c2cccc(Br)c2)cc1 | 14600 nM (active) | –
2 | Cc1ccc2sc(-c3ccc(N)cc3)nc2c1 | 183 nM (active) | –
3 | CCOc1ccc2nc(NC(=O)c3ccccc3)sc2c1 | 326 nM (active) | –
4 | Nc1ccc(-c2nc3ccc(N)cc3s2)cc1 | 326 nM (active) | –
5 | Cc1ccc(S(=O)(=O)N2CCOCC2)cc1C(=O)Nc1ccccc1C(=O)O | – | -19.3
6 | Nc1cccc(-c2nc3ccc(N)cc3s2)c1 | 366 nM (active) | –
7 | COc1ccc(C(=O)Nc2ccccc2C(=O)Nc2ccc(C(=O)O)cc2)cc1 | 1630 nM (active) | –
8 | COc1ccc2nc(NC(=O)c3ccc4ncsc4c3)sc2c1 | 1630 nM (active) | –
9 | O=C(Nc1ccccc1C(=O)O)c1ccc(Cl)c(S(=O)(=O)N2CCOCC2)c1 | 8190 nM (active) | –
10 | C/C(=N\NC(=O)c1ccccc1NC(=O)c1ccc(Cl)cc1)c1ccncc1 | 11.6 nM (active) | –
11 | Nc1ccccc1C(=O)Nc1cccc(C(=O)O)c1 | 2060 nM (active) | –
12 | COc1ccc2nc(NC(=O)c3ccc(NS(=O)(=O)c4cccs4)cc3)sc2c1 | 10300 nM (active) | –
13 | Cc1ccc(S(=O)(=O)N2CCN(C(=O)c3ccccc3-c3nc4ccccc4s3)CC2)c(C)c1 | – | -4.09
14 | Cc1cccc(C(=O)Nc2ccccc2C(=O)Nc2ccc(C(=O)O)cc2)c1 | 11600 nM (active) | –
15 | CCOc1c(Cl)cc(C(=O)Nc2ccccc2C(=O)O)cc1Cl | 18300 nM (active) | –
16 | CN(C)c1cccc(C(=O)Nc2ccc(-c3nc4ccccc4s3)cc2)c1 | 2910 nM (active) | –
17 | CC(=O)Oc1ccc(C(=O)Nc2ccccc2C(=O)Nc2cccc(C(=O)O)c2)cc1 | 6510 nM (active) | –
18 | O=C(Nc1ccccc1C(=O)O)c1cccc(S(=O)(=O)Nc2ccc(Br)cc2)c1 | – | -10.2
19 | O=C(O)c1ccc(NC(=O)c2cccc(NC(=O)c3cccs3)c2)cc1 | 9190 nM (active) | –
20 | O=C(O)c1cccc(NC(=O)c2ccc(Cl)c(S(=O)(=O)N3CCCCCC3)c2)c1 | 58 nM (active) | –

Row | Structure (SMILES) | Potency | activity change, negative = inhibition [%]
21 | O=C(O)c1cccc(NC(=O)c2cccc(S(=O)(=O)N3CCc4ccccc4C3)c2)c1 | 36600 nM (active) | –
22 | CCn1c(C)nc2cc(-c3nc4n(n3)Cc3ccccc3-4)ccc21 | 23.1 nM (active) | –
23 | O=C(O)c1cccc(NC(=O)c2ccc(S(=O)(=O)c3ccccc3)cc2)c1 | 5800 nM (active) | –
24 | Cn1c(N/N=C/c2cc3ccccc3nc2Cl)nc2ccccc21 | 58 nM (active) | –
25 | CC(=O)Nc1cccc(-c2nc3ccccc3s2)c1C | 23100 nM (active) | –
26 | O=C(Cc1ccccc1)Nc1ccccc1C(=O)Nc1ccc(C(=O)O)cc1 | – | -2.27
27 | CC(=O)Oc1ccc(C(=O)Nc2ccccc2C(=O)Nc2ccc(C(=O)O)cc2)cc1 | 5800 nM (active) | –
28 | O=C(Nc1ccccc1C(=O)O)c1ccc(NC(=O)C2CC2)cc1 | 2590 nM (active) | –
29 | Cc1c(C)c2ccc(OCC(=O)Nc3ccccn3)c(C)c2oc1=O | 11.6 nM (active) | –
30 | COc1ccc(-c2nc3ccccc3s2)cc1NC(=O)c1ccc(F)cc1 | – | -7.28
31 | O=C(Nc1ccccc1C(=O)O)c1cccc(NC(=O)c2ccc(Br)o2)c1 | 23100 nM (active) | –
32 | Cc1ccc(C(=O)Nc2cccc(C(=O)O)c2)cc1S(=O)(=O)N1CCCCC1 | 65.1 nM (active) | –
33 | CCOc1ccc2nc(NC(=O)c3ccccn3)sc2c1 | 517 nM (active) | –
34 | COc1cc(OC)cc(-c2nc3ccccc3s2)c1 | 6510 nM (active) | –
35 | Cc1ccc(C(=O)Nc2ccc(C(=O)O)cc2)cc1S(=O)(=O)Nc1ccccc1 | – | 18.1
36 | COc1ccc2nc(NC(=O)c3ccc(S(=O)(=O)N4CCCC(C)C4)cc3)sc2c1 (stereo not given) | – | -0.483
37 | CC(C)CC(=O)Nc1cccc(C(=O)Nc2ccccc2C(=O)O)c1 | 18300 nM (active) | –
38 | COc1ccc(NS(=O)(=O)c2cccc(C(=O)Nc3ccccc3C(=O)O)c2)cc1 | – | -6.02
39 | Nc1ccc2nc(-c3ccc(O)cc3)sc2c1 | 410 nM (active) | –
40 | O=C(Nc1ccccc1C(=O)O)c1ccccc1 | 32600 nM (active) | –

— PubChem BioAssay AID602357 (National Center for Advancing Translational Sciences (NCATS), 2012)
